Screening results (PubChem)
TDP1 cell CPT – DT40-hTDP1 cell growth loss with CPT. chicken DT40 Tdp1-/-;hTDP1 cells + 20 nM CPT, ATP luminescence, 48 h. Potency, µM (doses to about 46.2 µM), for the others: top-dose activity change, negative = growth inhibition, usual class: inhibitors. hit rate 12% among 420,000. AID 686979; also: potency is read from the fitted curve at half-maximal effect; nearly all actives have a fitted effect of over 55% in size
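Chicken DT40 Tdp1-/- cells stably complemented with human TDP1 were seeded at 400 cells/well in medium containing 20 nM camptothecin, exposed to pin-transferred compounds, and grown at 37 °C for at least 48 hr. Viability was read as ATP luminescence.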
IL-1B inflam inh – inhibitors of inflammasome signaling (IL-1 beta secretion); hit rate 4.7% among 360,000; THP-1 LPS/ATP IL-1B secretion, AlphaLISA, 16 h; hits give low values; AID 743279; activity change, % at 57.5 µM; in the data active = activity change below about -50%; inconclusive = mostly about -30% to -49%
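THP-1 cells pretreated 1 hr with compounds (up to 57.5 uM final), then stimulated with LPS (250 ng/mL final) plus ATP (1.25 mM final); secreted IL-1B measured by AlphaLISA after 16 hr, decreased signal indicating inhibition.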
TDP1 cell noCPT – qHTS for Inhibitors of human tyrosyl-DNA phosphodiesterase 1 (TDP1): qHTS in cells in absence of CPT; DT40 Tdp1-/- hTDP1 cells, no CPT, ATP luminescence, 48 h; Potency, µM (series often up to 46.2 µM), inactives show at the top dose activity change, negative = growth inhibition, hits mostly inhibitors; hit rate 15% among 420,000; also: potency is read from the fitted curve at half-maximal effect; nearly all actives have a fitted effect of over 55% in size
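No-CPT arm: Tdp1-/-;hTDP1 DT40 cells (400/well) plus compounds, incubated ≥48 hr at 37 °C. Readout CellTiter-Glo luminescence.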
HT1080-NT tox – kills 2HG-producing HT-1080-NT fibrosarcoma cells. HT-1080-NT fibrosarcoma viability, CellTiter-Glo ATP luminescence, 48 h. hit rate 1.6% among 360,000. Potency, µM (highest dose often 46.1 µM), without a hit: top-dose activity, negative = less viability, hits mostly cytotoxic;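 also: NT is the 2HG producing partner of a matched IDH1 knockdown line; potency is read from the fitted curve at half-maximal effect; 0% = DMSO-treated cells and -100% = media-only wells without cells; nearly all actives have a fitted effect of over 55% in size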
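Viability of the 2HG-overproducing fibrosarcoma line after 48 hours of compound exposure at 37 degrees C was determined by luminescence with CellTiter-Glo, and concentration-effect curves were then fitted and categorized.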
HT1080 IDH1KD tx – HT-1080 IDH1 knockdown cell toxicity (counter line); HT-1080 IDH1 knockdown viability, ATP luminescence, 48 h; Potency, µM (top dose mostly 46.1 µM), inactives show top-dose activity, negative = toxicity, actives largely listed as cytotoxic; hit rate 2% among 360,000; AID 686971;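 also: potency is read from the fitted curve at half-maximal effect; 0% = DMSO wells and -100% = cell-free medium wells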
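Cytotoxicity counter-line: IDH1KD HT-1080, 48 h, CellTiter-Glo. Curves classed by r2, magnitude and activity.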
Starred values were filed as active, the others as inactive; u = inconclusive; x = no result shown; [ ] = another dose, or the depositor's remark. This is a sample that favours compounds with a hit; in the whole collection about 19% have one here. Unless noted, calls follow the shape of the dose curve; as a rule, active = well fitted curve in the direction sought with a large enough effect; inconclusive = small, poorly fitted or top-dose-only effect, or another doubt; inactive = no such curve, though single readings can be large; an effect the other way counts as inactive or inconclusive. Unless noted, % is scaled to controls: 0 for no effect and ±100 for the full control effect.

SMILES | TDP1 cell CPT | IL-1B inflam inh | TDP1 cell noCPT | HT1080-NT tox | HT1080 IDH1KD tx
CCN1CCN(c2nc3ccccc3nc2NS(=O)(=O)c2ccc(NC(C)=O)cc2)CC1 | 0.8% | 18.1 | -1.9% | 12.5% | 0.0%
COc1ccc(C(=O)C2CCCN(C/C=C/c3ccccc3OC)C2)c(OC)c1 (stereo unspecified) | 20.6µM* | u | 2.59µM* | -13.6% | u
O=C(Cn1cnc2c(nnn2Cc2ccc(Cl)cc2)c1=O)NCc1ccco1 | u | -5.3 | u | u | u
O=C(CN1CCN(Cc2ccccc2)CC1)Nc1cccc(Cl)c1 | -21.4% | -29.5 | u | -14.5% | -1.1%
CCCCNCCCOc1cc(Cl)ccc1Cl | u | u | u | u | -24.5%
Cc1ccc2nc(-c3ccc(C)s3)c(Nc3ccc4c(c3)OCCO4)n2c1 | 23.1µM* | x | u | x | x
COCOCCn1cc(CN2CCS(=O)(=O)N(Cc3ccc(-c4ccc(F)nc4)cc3)C(C)C2=O)nn1 (stereo unspecified) | -0.8% | 12.4 | -19.3% | 18.8% | 7.2%
Cc1ccc(COc2ccc(-c3nnco3)cc2)cc1 | -0.9% | u | -4.4% | 3.7% | 9.0%
CCC(Cn1nnc2ccccc2c1=O)NC(=O)Nc1cccc(C)c1C (stereo unspecified) | -19.2% | x | 9.6% | x | x
CCOc1ccc(CCNC(=O)CCc2c(C)nc3c4c(C)cc(C)nc4nn3c2C)cc1 | 4.7% | x | -14.8% | x | x
COc1cccc(C(=O)NC(=S)Nc2ccc(N3CCCC3)cc2)c1 | u | -57.4* | 16.4µM* | -1.6% | 0.0%[9.24 µM]
COc1ccccc1NS(=O)(=O)c1ccc(C)c(NC(=O)c2ccc(S(=O)(=O)N3CCCCCC3)cc2)c1 | u | -3.4 | 20.6µM* | -8.6% | -2.5%
Nc1[nH]n(-c2ccccc2)c(=O)c1N=Nc1ccc2c(c1)OCO2 | -12.5% | -9.7 | u | -20.3% | u
CN(C)CC(CCCCC(CN(C)C)C(=O)c1ccccc1)C(=O)c1ccccc1 (stereo unspecified) | 5.8µM* | -72.1* | 5.8µM* | u | u
CC(C)C[C@@H](CN1CCCC1CN1C(=S)NC[C@@H]1Cc1ccc(O)cc1)N1C[C@H](Cc2ccc(O)cc2)N(CCc2ccccc2)C1=S (stereo partly specified) | 13µM* | 0.0 | 7.31µM* | u | u
O=C1c2ccccc2S(=O)(=O)c2cc(C(=O)N3CCC(O)CC3)ccc21 | 15.6% | 13.2 | -11.3% | 2.0% | 3.1%
COCCOC(=O)c1c(C)n(C)c2ccc(OC(=O)c3c(OC)cccc3OC)cc12 | u | 26.7 | 16.4µM* | -20.0% | -9.6%
N#Cc1ccc(N2CCOCC2)c([N+](=O)[O-])c1 | -16.2% | 0.0 | -24.9% | 7.7% | 6.3%
COc1ccc(-c2csc(N(CCCN(C)C)C(=O)c3ccc(OC)c(OC)c3)n2)cc1 | u | 0.0 | -35.2% | -19.4% | -2.7%
Cc1c(Cc2ccc3c(c2)OCO3)sc(NC(=O)C2CC2)c1C(N)=O | 10.3µM* | -19.3 | 10.3µM* | -0.8% | -20.7%
CCOc1cc(NC(=O)c2ccccn2)c(OCC)cc1NC(=O)CC(C)C | 13µM* | -4.9 | 8.2µM* | 20.6% | 24.3%
CC1(C)CC(C(CC(=O)Nc2nccs2)c2ccccc2)CCO1 (stereo unspecified) | u | 30.2 | 18.4µM* | 4.9% | 2.3%
CCOC(=O)CSc1cc(-c2ccccc2)nc2ncnn12 | -9.4% | x | u | u | 18.4µM*
COc1ccc(-c2cc(C(F)(F)F)n3nc(C(=O)Nc4ccc(Cl)cc4C(F)(F)F)cc3n2)cc1OC | -9.9% | x | -5.5% | x | x
CCN(CC)c1ccc(C(=O)NCc2ccc3c(c2)CCN3C(=O)c2ccc(F)cc2)cc1 | 5.8µM* | x | 4.61µM* | x | x
CC(C)(C)c1ccc(-n2ncc3c2CCCC3NC(=O)c2ccncc2)cc1 (stereo unspecified) | 11.6µM* | 18.0 | 10.3µM* | -4.6% | -0.2%
CCCCn1c(N)c(N(C(=O)CSc2nncn2-c2ccccc2)C2CCCC2)c(=O)[nH]c1=O | -11.2% | u | 3.9% | 7.5% | 11.6%
COc1cccc(-c2cc(NCc3ccccc3OC)ncn2)c1 | 4.11µM* | x | u | x | x
